Screening results deposited in PubChem BioAssay by several laboratories.
Sampled rows, rich in hits. Any-hit rate of the full collection: about 1.4%.
HUVEC tox IL1B: HUVEC cytotoxicity counter-screen, IL-1B stimulated. HUVEC cell count loss, Hoechst imaging. actives 0.41% (n = 94,000). cell count reduction, % at 2 µM. AID 845;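 active = cell count reduction more than 3 SD above the screen-wide mean, cut at about 70% in these data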;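 note: normalized per plate to untreated control cells as the no-loss baseline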
IL1B NFkB inh: blocks IL-1B driven NFkB nuclear translocation in HUVEC cells; HUVEC IL-1B NFkB p65 nuclear translocation imaging; inhibition, % at 2 µM; actives 0.43% (n = 94,000); AID 796;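 active = inhibition above about 30% together with a positive call from visual inspection of the well image, limit read from the data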;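 note: nuclear over cytoplasmic p65 intensity ratio measured by imaging; 0% = IL-1B stimulated DMSO wells and 100% = unstimulated DMSO wells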
Phagocytosis inh: macrophage phagocytosis inhibition; AID 1029; inhibition, % at 5 µM; J774A.1 macrophage IgG-bead phagocytosis, imaging; actives 0.07% (n = 110,000);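 active = inhibition above the mean of the plate negative controls plus 5 SD, cut at about 13% in these data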;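 note: phagocytic index as fraction of beads internalized from green versus red external bead signal; plate controls were DMSO negative control for no effect and cytochalasin-D positive control for full effect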
PTK2B oligo ant: blocks oligomerization of human Pyk2 in cells; Q14289; Q293 cells, Pyk2 FERM NanoBiT luminescence; active compounds read low; z-score (the deposit names both 25 µM and 10 µM); actives 0.83% (n = 99,000); AID 1347419;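 active = Z-score of -3 or lower, scaled per plate to the spread of control and sample wells; inactive = z-score above -3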;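 note: negative z-score means lost luminescence so less FERM oligomerization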
Target sequence (Q14289 whole entry, looked up): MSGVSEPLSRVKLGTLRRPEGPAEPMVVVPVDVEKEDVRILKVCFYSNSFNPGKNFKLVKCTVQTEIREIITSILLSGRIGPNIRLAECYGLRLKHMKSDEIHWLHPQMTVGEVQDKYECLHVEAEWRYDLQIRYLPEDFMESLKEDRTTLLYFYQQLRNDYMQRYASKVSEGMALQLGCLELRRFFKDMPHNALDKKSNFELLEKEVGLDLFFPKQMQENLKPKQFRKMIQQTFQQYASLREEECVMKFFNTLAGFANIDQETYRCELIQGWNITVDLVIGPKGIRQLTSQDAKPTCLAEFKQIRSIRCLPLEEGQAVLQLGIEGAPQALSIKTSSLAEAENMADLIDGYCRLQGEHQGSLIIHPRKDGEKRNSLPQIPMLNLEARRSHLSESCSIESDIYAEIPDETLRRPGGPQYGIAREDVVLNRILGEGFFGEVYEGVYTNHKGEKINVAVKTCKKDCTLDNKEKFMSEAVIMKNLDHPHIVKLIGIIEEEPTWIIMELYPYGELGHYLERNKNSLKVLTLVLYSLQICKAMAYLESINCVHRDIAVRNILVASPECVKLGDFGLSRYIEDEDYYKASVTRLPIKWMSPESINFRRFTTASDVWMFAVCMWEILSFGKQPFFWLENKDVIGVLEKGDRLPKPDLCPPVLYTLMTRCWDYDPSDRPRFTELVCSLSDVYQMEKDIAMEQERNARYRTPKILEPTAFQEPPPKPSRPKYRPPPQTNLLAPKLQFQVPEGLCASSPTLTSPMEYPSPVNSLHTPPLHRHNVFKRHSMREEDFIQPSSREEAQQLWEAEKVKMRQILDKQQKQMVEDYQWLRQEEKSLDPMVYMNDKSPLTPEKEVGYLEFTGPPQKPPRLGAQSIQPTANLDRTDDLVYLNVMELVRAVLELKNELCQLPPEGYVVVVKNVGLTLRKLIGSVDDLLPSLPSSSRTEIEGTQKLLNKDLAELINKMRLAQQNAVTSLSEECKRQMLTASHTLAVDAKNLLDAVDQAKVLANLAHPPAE
NFkB transloc pot: enhances IL-1B driven NFkB nuclear translocation; activation, % at 2 µM; HUVEC IL-1B NFkB p65 nuclear translocation imaging; actives 0.3% (n = 94,000);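 active = activation above 40%, about the mean plus 3 SD, also judged a hit on visual image review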;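 note: percent activation is computed from the nuclear over cytoplasmic p65 intensity ratio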
* hit, by the source's call; . = no result given; [ ] = another dose, or the depositor's remark.

SMILES | HUVEC tox IL1B | IL1B NFkB inh | Phagocytosis inh | PTK2B oligo ant | NFkB transloc pot
O=C(CCn1cnc2ccccc2c1=O)Nc1nc2c(s1)CCCC2 | -35 | 3 | 41*[artifact] | 1 | -3
C(=C\c1ccccc1)/C=N/N1CCN(c2ccccn2)CC1 | 17 | -7 | -2 | -0.5 | 7
CCOc1ccc(OCCSc2nnnn2-c2ccccc2)cc1 | -7 | 0 | 0 | -4.1* | 0
Cc1ccc(OCCn2c(CCCO)nc3ccccc32)cc1 | 1 | 4 | 4 | 0.32 | -4
CC(=O)N1N=C(c2cccc([N+](=O)[O-])c2)OC1(C)CC(=O)Nc1ccccc1 (stereo not drawn) | . | . | -12 | . | .
O=C(OCC1CC(c2ccccc2)=NO1)c1ccc(Cl)cc1 (stereo not drawn) | 18 | -50 | -3 | 0.46 | 50*
CCOC(=O)C(=CNc1ccc(C)cc1C)C(=O)OCC | 6 | 9 | 0 | -3.2* | -9
CC(=O)Nc1ccc(NC(=O)CSCCc2ccccn2)cc1 | -7 | 49* | 0 | 1.4 | -49
Cc1ccc(C2c3c(-c4ccccc4O)n[nH]c3C(=O)N2Cc2ccncc2)cc1 (stereo not drawn) | -17 | -32 | -1 | -2.4 | 32
COc1cccc(C2c3c(-c4cc(Cl)c(C)cc4O)n[nH]c3C(=O)N2Cc2cccnc2)c1 (stereo not drawn) | -21 | -18 | 1 | -3.7* | 18
C=CCC(NCc1ccco1)c1ccc(OC)cc1OC (stereo not drawn) | -2 | 58* | -1 | . | -58
COc1ccc(N(C(=O)c2ccco2)C(C(=O)NC2CCCCC2)c2cccs2)cc1OC (stereo not drawn) | 18 | -13 | . | 0.22 | 13
Cc1cccc(C(=O)CC(=O)c2cc(Cl)ccc2O)c1 | 6 | 10 | 0 | -0.63 | -11
N#Cc1ccccc1NCc1ccccc1 | -12 | -7 | 0 | 0.6 | 7
CS(=O)(=O)N1CCN(C(=O)c2c(F)cccc2F)CC1 | -2 | -12 | -1 | -0.48 | 12
O=C(NC1CC1)C1CC(=O)N(C2CCCCC2)C1 (stereo not drawn) | 5 | -121 | . | 2 | 121*
CCOc1ccc(NCc2nnc(SCC(=O)Nc3cc(C)on3)n2-c2ccc(OC)cc2)cc1 | -19 | -21 | -1 | -0.62 | 21
CCCn1c(=O)c(C(=O)NCc2cccnc2)c(O)c2ccccc21 | -18 | -6 | -1 | -0.41 | 6
CCOc1ccc(C(=O)N2CCCCCC2)cc1 | 10 | -12 | . | 0 | 12
Cc1ccc(S(=O)(=O)N2CCSC2C(=O)O)cc1 (stereo not drawn) | 75* | 7 | . | 0.44 | -7
COc1ccccc1-c1nnc2sc(-c3ccc(N(C)C)cc3)nn12 | . | . | 8 | -3.4* | .
CCn1c(SCC(=O)NC(=O)NCc2ccco2)nc2sc(C)c(C)c2c1=O | -38 | -6 | 0 | -0.56 | 6
NS(=O)(=O)c1ccc(NC(=O)CCc2ccccc2)cc1 | -20 | 2 | 0 | -0.4 | -2
CCCCC(=O)Nc1sc2c(c1C(=O)OCC)CCC(C=O)=C2Cl | 60 | 88* | 0 | -3* | -88
O=C(CCc1nc2ccccc2[nH]1)Nc1ccc(F)cc1 | -2 | -7 | -2 | 1.1 | 7
SMILES | HUVEC tox IL1B | IL1B NFkB inh | Phagocytosis inh | PTK2B oligo ant | NFkB transloc pot
Cc1nn(-c2ccccc2)c(C)c1/C=N/n1c(-c2ccc(C(C)(C)C)cc2)n[nH]c1=S | -9 | 4 | . | -3.9* | -4
Cc1cccc2cc(C#N)c(N3CCN(C)CC3)nc12 | -18 | -15 | 0 | -0.04 | 15
CCOc1cc(N2CCOCC2)c(OCC)cc1NC(=O)Cc1cccc2ccccc12 | 20 | -63 | 2 | -0.45 | 63*
COC(=O)c1ccccc1NS(=O)(=O)c1ccc2c3c(cccc13)C(=O)N2 | 2 | 5 | -1 | -3.7* | -5
COC(=O)c1cccc(NC(=O)NC23CC4CC(CC(C4)C2)C3)c1 | 1 | -12 | 0 | -1.8 | 12
CC(C)n1nc(C(=O)OCC(=O)c2c[nH]c3ccccc23)c2ccccc2c1=O | 0 | -8 | 1 | -3.6* | 8
CSc1ccc(CNc2cccc3ccccc23)cc1 | -11 | -17 | -2 | -4.3* | 17
COC(=O)c1cc2occc2n1CC(=O)Nc1ccc(OC)c(OC)c1 | -15 | 0 | -2 | -0.77 | 0
CC(C)(C)c1csc(NC(=O)Cn2c(=O)oc3ccccc32)n1 | 19 | 9 | -1 | -3.4* | -9
COc1cc2[nH]c3c(N4CCN(c5ccc(Cl)cc5)CC4)ncnc3c2cc1OC | 24 | 13 | -1 | -3.2* | -13
O=c1c2[nH]c3ccccc3c2ncn1Cc1cccnc1 | 1 | -50 | -1 | 0.84 | 50*
COc1ccc(OC)c(S(=O)(=O)Nc2c(F)cccc2F)c1 | 28 | 4 | -3 | 0.24 | -4
Cc1nn(-c2nc3ccccc3n2Cc2ccccc2)c2c1C(=O)CC(C)(C)C2 | 9 | 3 | -1 | -4* | -3
CCOc1ccc(C(=O)NCC2CCCO2)cc1 (stereo not drawn) | -25 | -56 | -1 | 1.9 | 56*
CC1(C)CC(=O)C2=C(C1)Oc1ncn(Cc3ccco3)c(=N)c1C2c1ccccc1 (stereo not drawn) | 11 | -3 | 0 | -1.1 | 3
CN(CCO)C1=CC(=O)CC(C)(C)C1 | -25 | 0 | . | 0.06 | 0
Cc1ccccc1-c1noc(CCC(=O)NCC2CCCO2)n1 (stereo not drawn) | 84* | -4 | -2 | 0.47 | 4
Cn1c2ccccc2c2ncn(Cc3ccco3)c(=O)c21 | -12 | -15 | 0 | 1.1 | 15
O=C(NCC(F)(F)F)Nc1cccnc1 | 90* | 77* | . | 0.98 | -77
C/C(N)=C(/C#N)C(=O)COC(=O)c1ccc(C)c(S(=O)(=O)N2CCCCC2)c1 | 0 | -42 | 0 | -1.1 | 42*
O=C(COc1ccc(=O)n(-c2ccccc2)n1)Nc1ccccc1 | 6 | -7 | 0 | . | 7
CCOc1ccc(/C(O)=C2/C(=O)C(=O)N(c3nc(C)c(C)s3)C2c2ccco2)cc1 (stereo not drawn) | 19 | 46* | 0 | 0.38 | -46
CC(C)Oc1ccc(C2CC(=O)N(c3ccc(N(C)C)cc3)C2=O)cc1 (stereo not drawn) | 5 | 2 | . | -4.2* | -2
COc1cc2c(cc1OC)C1(Nc3c-2c(C)nn3-c2ccccc2)C(=O)Nc2ccccc21 (stereo not drawn) | -17 | -23 | 0 | -1.1 | 23
CN1CCN(C(=O)C(Cc2ccccc2)NS(=O)(=O)c2ccc3c(c2)CCC(=O)N3)CC1 (stereo not drawn) | 8 | -9 | 0 | . | 9
SMILES | HUVEC tox IL1B | IL1B NFkB inh | Phagocytosis inh | PTK2B oligo ant | NFkB transloc pot
O=C(/C=C/c1ccccc1F)c1cccc([N+](=O)[O-])c1 | . | . | -3 | . | .
CCCn1c(NCc2ccccn2)nc2ccccc21 | 92* | 96* | . | 0.95 | -96
O=C1CC(SC(=Nc2ccccc2)Nc2ccccc2)C(=O)N1c1cccc2ccccc12 (stereo not drawn) | -22 | -1 | . | -3* | 1
COc1ccc(-c2csc(NC(=O)C3CCCCN3S(=O)(=O)c3ccccc3)n2)cc1 (stereo not drawn) | 5 | 8 | 0 | -3.4* | -8
O=C(Nc1ccc(F)cc1F)c1ccc(COc2c(F)c(F)cc(F)c2F)o1 | 89* | -43 | -1 | 1.4 | 43*
CCOC(=O)c1nnn(-c2ccccc2)c1C | -20 | -18 | . | 0.07 | 18
COc1cc2[nH]c3c(Cl)ncnc3c2cc1OC | . | . | -6 | -0.28 | .
Cc1ccc2nc(-c3ccncc3)cc(-c3ccccc3)c2c1 | 12 | -13 | 5 | -0.65 | -4
O=C(NC(Cc1ccccc1)c1ccc2c(c1)OCCCO2)c1ccc(F)cc1 (stereo not drawn) | -6 | -44 | 1 | -1.7 | 44*
